Hits are enriched below; roughly 21% of the tested compounds scored in any of these assays.
IL1B secr inh: qHTS for Inhibitors of Inflammasome Signaling: IL-1-beta AlphaLISA Primary Screen | 360,000 tested, 4.7% active | AID 743279, 2014 | THP-1 LPS/ATP IL-1B secretion, AlphaLISA, 16 h; hits give low values | activity change, % at 57.5 µM; in the data active = activity change below about -50%; inconclusive = mostly about -30% to -49%; note: % is set by controls: 0 for no effect and ±100 for the full control effect
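THP-1 cells pretreated 1 hr with compounds (up to 57.5 uM final), then stimulated with LPS (250 ng/mL final) plus ATP (1.25 mM final); secreted IL-1B measured by AlphaLISA after 16 hr, decreased signal indicating inhibition.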
DRD3 agonist: qHTS of D3 Dopamine Receptor Agonist: qHTS; D(3) dopamine receptor (Homo sapiens), P35462; max activation, %; AID 652048, 2013; D3R DiscoveRx beta-arrestin cells, luminescence, 90 min; 410,000 tested, 0.58% active; in the data active = max activation above about 30%; note: 0% is about no effect
Target sequence (P35462 whole entry, looked up): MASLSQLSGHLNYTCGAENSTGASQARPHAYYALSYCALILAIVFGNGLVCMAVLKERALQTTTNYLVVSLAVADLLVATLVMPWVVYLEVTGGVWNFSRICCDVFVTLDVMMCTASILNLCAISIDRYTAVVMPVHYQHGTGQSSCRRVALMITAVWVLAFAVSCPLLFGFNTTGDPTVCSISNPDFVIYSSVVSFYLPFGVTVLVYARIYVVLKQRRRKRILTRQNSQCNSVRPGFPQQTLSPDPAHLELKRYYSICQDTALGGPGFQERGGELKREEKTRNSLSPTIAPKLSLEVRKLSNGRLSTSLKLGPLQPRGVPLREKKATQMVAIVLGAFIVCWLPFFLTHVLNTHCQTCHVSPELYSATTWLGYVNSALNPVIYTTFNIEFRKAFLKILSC
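Cells at 1500/well, incubated overnight, then treated with pinned compounds (dopamine as control) for 90 min at 37 degrees C. DiscoveRx reagent added for 30 - 60 minutes at room temperature; luminescence read.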
ClpP mod: qHTS Assay for Activators of ClpP; Potency, µM (series often up to 57.5 µM), without a hit: at the top dose activity change, negative = active; AID 651965, 2013; 340,000 tested, 1.9% active; purified B. subtilis ClpP, FRET peptide cleavage, 20 min; ATP-dependent Clp protease proteolytic subunit (Bacillus subtilis (strain 168)), P80244; active = well fitted falling curve with a large enough effect; inconclusive = small, poorly fitted or top-dose-only effect; inactive = no such curve, though single readings can be large or run the other way; note: potency is the fitted concentration of half-maximal effect; the source files actives as falling curves though it sought activators and does not explain the sign; nearly all actives have a fitted effect of over 65% in size
Target sequence (P80244 whole entry, looked up): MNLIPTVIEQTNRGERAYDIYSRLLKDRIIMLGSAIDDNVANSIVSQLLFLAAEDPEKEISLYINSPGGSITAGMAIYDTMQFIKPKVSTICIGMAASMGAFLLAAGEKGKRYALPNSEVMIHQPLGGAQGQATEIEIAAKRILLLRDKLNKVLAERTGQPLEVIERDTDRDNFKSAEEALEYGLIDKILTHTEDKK
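Buffer: 100 mM Tris/HCl pH8, 100 mM KCl, 0.05% low protease BSA, 2.5% glycerol, 0.01% Tween-20. ClpP 10 microg/mL final; 20 min RT; delta FRET normalized to ADEP and DMSO controls.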
DT40 TDP1 no CPT: qHTS for Inhibitors of human tyrosyl-DNA phosphodiesterase 1 (TDP1): qHTS in cells in absence of CPT; DT40 Tdp1-/- hTDP1 cells, no CPT, ATP luminescence, 48 h; 420,000 tested, 15% active; Potency, µM (top dose mostly 46.2 µM), inactives show at the top dose activity change, negative = growth inhibition, most hits filed as inhibitors; note: potency is the fitted concentration of half-maximal effect; % is set by controls: 0 for no effect and ±100 for the full control effect; nearly all actives have a fitted effect of over 55% in size
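A cellular qHTS used chicken DT40 cells lacking endogenous Tdp1 but carrying stably transfected human TDP1. Compounds were applied without camptothecin, and cell growth kinetics were judged by ATP-dependent luminescence after ≥48 hr.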
DRD3 antagonist: qHTS of D3 Dopamine Receptor Antagonist: qHTS | D(3) dopamine receptor (Homo sapiens), P35462 | D3R cells, DiscoveRx beta-arrestin luminescence, antagonist mode; hits give low values | 360,000 tested, 2.5% active | max response, negative = inhibition, %; in the data active = max response below about -50%; inconclusive = no clear call, values can overlap the other calls; note: % is set by controls: 0 for no effect and ±100 for the full control effect
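Cells expressing the human receptor were seeded at 1500 cells/well, incubated overnight at 37 degrees C in 5% CO2, then exposed to library compounds with dopamine controls for 90 minutes at 37 degrees C before luminescent detection.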
DT40 TDP1 CPT: qHTS for Inhibitors of human tyrosyl-DNA phosphodiesterase 1 (TDP1): qHTS in cells in presence of CPT. chicken DT40 Tdp1-/-;hTDP1 cells + 20 nM CPT, ATP luminescence, 48 h. Potency, µM (titrated, usually from 46.2 µM), for the others: at the highest dose activity change, negative = growth inhibition, actives largely listed as inhibitors. 420,000 tested, 12% active; note: potency is the fitted concentration of half-maximal effect; % is set by controls: 0 for no effect and ±100 for the full control effect; nearly all actives have a fitted effect of over 55% in size
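Cell growth measured by CellTiter-Glo luminescence after a minimum 48 h, 37 C compound exposure with 20 nM CPT in Tdp1-knockout DT40 cells stably expressing hTDP1, seeded 400/well; qHTS titration format.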
* marks the source's active call; other numbers are inactive results; ? = inconclusive; / = not tested or not shown; ! = not active in a repeat. Unless noted, calls come from the whole dose curve; as a rule, active = well fitted inhibition curve with a large enough effect; inconclusive = small, poorly fitted or top-dose-only effect; inactive = flat fitted curve, though single readings scatter.

SMILES | IL1B secr inh | DRD3 agonist | ClpP mod | DT40 TDP1 no CPT | DRD3 antagonist | DT40 TDP1 CPT
CCOc1ccc(N(CC(=O)Nc2ccccc2C)S(=O)(=O)c2c(C)noc2C)cc1 | 29 | -7 | 0% | 2.9µM* | -29 | 4.6µM*
C=Cc1c(C)c2cc3nc(cc4[nH]c(cc5nc(cc1[nH]2)C(C)=C5CCC(=O)OC)c(CCC(=O)O)c4C)[C@@]1(C)C3=CC=C(C(=O)OC)[C@H]1C(=O)OC | / | 8 | / | 1% | / | -2%
CC1(c2nnnn2Cc2ccccc2)CCC(=O)N1Cc1ccc(F)cc1 (centres undefined) | 33 | 4 | 1% | -14% | 21 | -12%
CC(C)(C)OC(=O)N1CCc2onc(-c3ccccc3F)c2C1=O | -7 | 3 | -1% | -6% | 4 | -11%
CCc1ccc(S(=O)(=O)c2cn(Cc3ccccc3)c3cc(F)c(F)cc3c2=O)cc1 | / | 2 | -3% | ? | / | ?
O=C(NC(NC(=S)Nc1ccccc1Cl)C(Cl)(Cl)Cl)c1cccc(Cl)c1 (centres undefined) | -87* | -4 | -1% | 8.2µM* | ? | 4.6µM*
CC(=O)Nc1ccc(NC(=O)Cn2c(=O)ccc3cc(S(=O)(=O)N4CCC(C)CC4)ccc32)cc1 | / | -6 | 2% | ? | / | 2%
COc1ccc(-n2ncc(C(=O)Nc3ccc(C)cc3Cl)c2C2CCN(C(=O)OC(C)(C)C)CC2)cc1 | / | 5 | 0% | 16µM* | / | 16µM*
O=C(CN1C(=O)/C(=C/c2ccc(F)cc2)SC1=S)N1CCN(CCc2ccccn2)CC1 | -7 | -11 | 2% | 2.3µM* | -1 | 6.5µM*
N#CCCN(Cc1ccccc1)C(=S)NC(=O)c1ccccc1 | 27 | 5 | -1% | 9.2µM* | 31 | 9.2µM*
O=C(COc1ccccc1Br)Nc1ccc(S(=O)(=O)N2CCCC2)cc1 | -6 | 7 | -1% | ? | 1 | ?
CC(=O)N1CCc2c(sc3c2c(=O)n(-c2ccccc2)c(=O)n3CC(=O)NCC2CCCO2)C1 (centres undefined) | 26 | 4 | -5% | 11% | 9 | -2%
CC1=CC(C)(C)Nc2cc(C)c(C)cc21 | 0 | 11 | ? | -12% | -14 | -25%
CC(=O)c1c(C)[nH]c2ccc(OCC(O)CNCCc3ccccc3)cc12 (centres undefined) | / | / | -3% | 16µM* | / | ?
Cn1c(O)c(N=NC(=O)Cc2c[nH]c3ccccc23)c2ccccc21 | -30 | 2 | 3.2µM* | ? | 56 | ?
Cc1ccc2c(c1)c1c3n2CCN(C(=O)CN2CCN(C)CC2)C3CCC1 (centres undefined) | -22 | 9 | ? | 16µM* | ? | ?
O=C(CN(c1cccc(C(F)(F)F)c1)S(=O)(=O)c1ccc(Cl)c([N+](=O)[O-])c1)NCc1ccccc1 | -11 | -7 | -2% | ? | 29 | -23%
CC(C)(C=O)Cc1cc(C(C)(C)C)c(O)c(C(C)(C)C)c1 | 16 | 23 | -1% | ? | 50 | ?
O=C(CCCN1C(=O)/C(=C\c2cccs2)SC1=S)Nc1ccc(O)cc1 | 18 | -3 | / | ? | -1 | 26µM*
Cc1cccc2c(C(=O)O)c3cccc(C)c3nc12 | 11 | -10 | 49% | 2% | ? | 19%
Cc1cccc(/C=N/NC(=O)Cc2ccc(Cl)cc2)c1O | 98 | -15 | 1% | ? | -19 | 18µM*
COc1cc(/C=C2\CCCc3c2nc2ccccc2c3C(=O)O)cc([N+](=O)[O-])c1O | -4 | -30 | / | -11% | -100* | -7%
Cc1cc(C(=O)CN2CCCC(C)C2)c(C)n1-c1ccc(F)cc1 (centres undefined) | 5 | 1 | -2% | ? | -4 | -22%
Cc1ccc(C)c(N2CCN(C(=O)C(CC(C)C)NS(=O)(=O)c3ccc4nc(C)sc4c3)CC2)c1 (centres undefined) | / | 2 | 2% | 16µM* | / | ?
CCCS(=O)(=O)Nc1cccc(-c2cn3ccc(C)cc3n2)c1 | / | -13 | 4% | 16µM* | / | 23µM*
SMILES | IL1B secr inh | DRD3 agonist | ClpP mod | DT40 TDP1 no CPT | DRD3 antagonist | DT40 TDP1 CPT
CC(=O)c1cccc(NC(=S)NC(=O)c2ccc(Br)cc2)c1 | 6 | -4 | 1% | -13% | 3 | -5%
CC[C@]1(C(=O)OC)[C@H]2C(=O)N(Cc3ccccc3)C(=O)[C@H]2[C@H]2CN(C)C(=NC)N21 | 32 | 8 | 1% | -5% | 13 | 15%
CNc1ccc(-c2nc(-c3ccccn3)no2)cc1[N+](=O)[O-] | / | -21 | 0% | -17% | / | -11%
CCOc1ccc(OCC)c(NC(=O)C2CCCN2S(=O)(=O)c2cccc3cccnc23)c1 (centres undefined) | 34 | -3 | 1% | 18µM* | 7 | 15µM*
CC1(C(=O)NS(=O)(=O)c2cccc(C#N)c2)CCN1C(=O)c1ccccc1 (centres undefined) | 18 | 2 | -1% | 2% | 8 | 5%
COc1cc2c3c(c1)c(N=NC(N)=S)c(O)n3C(C)(C)C=C2C | -19 | -4 | / | 5.2µM* | -3 | 4.6µM*
Cc1ccc(-n2ncc3c(N4CCN(c5ccccc5)CC4)ncnc32)c(C)c1 | -69* | 36* | 9% | 4.6µM* | 33 | 5.8µM*
CCOC(=O)N1CCC(NC(=O)CS(=O)Cc2nc(-c3ccc(C)cc3)oc2C)CC1 (centres undefined) | 10 | 6 | -7% | -15% | 15 | ?
COc1ccccc1C(=O)NC(=O)COC(=O)c1cccc(OC(F)F)c1 | 3 | 2 | -16% | 16% | -18 | -1%
CCOc1ccc(-c2csc(NNC3=NCCCCC3)n2)cc1 | -102* | 5 | / | 21µM* | -7 | 10µM*
Cc1ccccc1OCC(=O)Nc1ccc2nc(SCC(=O)N3CCc4ccccc43)sc2c1 | / | 4 | -4% | -1% | / | -5%
Cc1nc2ccccc2c2nc(N)nn12 | 50 | 3 | ? | 3% | 12 | 6%
CC(C)(C)c1ccc(C(=O)NCCC(=O)NNC(=O)COc2ccccc2F)cc1 | 17 | 0 | 2% | -7% | -5 | 5%
CCN(CC(=O)Nc1ccc(NC(C)=O)cc1)C(=O)c1cc([N+](=O)[O-])ccc1Sc1ccc(Cl)cc1 | 0 | 3 | -7% | ? | -6 | ?
